PubChem BioAssay (NCI)
Values joined by “and” are separate entries in the source; they are usually repeats but may differ in a detail not shown here. Equal entries are not always repeated. About 83,000 compounds went through this panel and 20% of them were active in at least one assay; those are over-represented in the sample as a whole.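 Percent growth is the endpoint: 0 to 100 indicates growth inhibition (40 means 60% inhibition), 0 means no net growth, and negative values indicate cell death.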 Active and inactive are the calls of the source. The calls were made as follows: active = growth percent below 10; inactive = the rest.

What was measured:
Experiment in all cases: NCI-60 one-dose screen, 48 h (100 = growth as untreated, 0 = no growth, -100 = all killed)
Settings in all cases: 10 µM unless noted
SK-MEL-2 melanoma = tested on: SK-MEL-2 melanoma
EKVX NSCLC = tested on: EKVX NSCLC
SN12C renal = tested on: SN12C renal
UO-31 renal = tested on: UO-31 renal
TK-10 renal = tested on: TK-10 renal
ACHN renal = tested on: ACHN renal
CAKI-1 renal = tested on: CAKI-1 renal
A498 renal = tested on: A498 renal
CCRF-CEM leukemia = tested on: CCRF-CEM leukemia
MOLT-4 leukemia = tested on: MOLT-4 leukemia
SR leukemia = tested on: SR leukemia
RPMI-8226 leukemia = tested on: RPMI-8226 leukemia
OVCAR-8 ovarian = tested on: OVCAR-8 ovarian
OVCAR-4 ovarian = tested on: OVCAR-4 ovarian
SK-OV-3 ovarian = tested on: SK-OV-3 ovarian
IGROV1 ovarian = tested on: IGROV1 ovarian
OVCAR-3 ovarian = tested on: OVCAR-3 ovarian
HS 578T breast = tested on: HS 578T breast
NCI/ADR-RES ovarian = tested on: NCI/ADR-RES ovarian
OVCAR-5 ovarian = tested on: OVCAR-5 ovarian

Row | Structure (SMILES) | growth (SK-MEL-2 melanoma) | growth (EKVX NSCLC) | growth (SN12C renal) | growth (UO-31 renal) | growth (TK-10 renal) | growth (ACHN renal) | growth (CAKI-1 renal) | growth (A498 renal) | growth (CCRF-CEM leukemia) | growth (MOLT-4 leukemia) | growth (SR leukemia) | growth (RPMI-8226 leukemia) | growth (OVCAR-8 ovarian) | growth (OVCAR-4 ovarian) | growth (SK-OV-3 ovarian) | growth (IGROV1 ovarian) | growth (OVCAR-3 ovarian) | growth (HS 578T breast) | growth (NCI/ADR-RES ovarian) | growth (OVCAR-5 ovarian)
1 | COc1cc(/C=C2/C=C(c3ccc(C(C)(C)C)cc3)N(CCc3ccc(S(N)(=O)=O)cc3)C2=O)cc(OC)c1OC | 79.2% (inactive) | 51.3% (inactive) | 64.7% (inactive) | 37.1% (inactive) | 82.1% (inactive) | 49.5% (inactive) | 71.6% (inactive) | 82.4% (inactive) | 29.3% (inactive) | 16.3% (inactive) | 18.4% (inactive) | -5.19% (active) | 57.4% (inactive) | 54.7% (inactive) | 79.9% (inactive) | 70.5% (inactive) | 48.8% (inactive) | 69.6% (inactive) | 71.8% (inactive) | 
2 | C#CCn1cnc2cnc(Nc3cccc(NC(=O)CCl)c3)nc21 | -14.1% [6.25 µM] (active) | 69.1% [6.25 µM] (inactive) | 6.82% [6.25 µM] (active) | -71.1% [6.25 µM] (active) | -5.69% [6.25 µM] (active) | -39.9% [6.25 µM] (active) | -34.2% [6.25 µM] (active) | -42.2% [6.25 µM] (active) | 1.51% [6.25 µM] (active) | 0.772% [6.25 µM] (active) | 1.67% [6.25 µM] (active) | -14.9% [6.25 µM] (active) | 8.6% [6.25 µM] (active) | 13% [6.25 µM] (inactive) | 15.3% [6.25 µM] (inactive) | -38.1% [6.25 µM] (active) | -44.9% [6.25 µM] (active) | 10.4% [6.25 µM] (inactive) | 2.34% [6.25 µM] (active) | 
3 | COc1ccc(-c2cc(-c3cc(OC)c(OC)c(OC)c3)c(C#N)c(=O)n2CCCCC(=O)O)cc1 | 107% (inactive) | 98.5% (inactive) | 90.6% (inactive) | 65.7% (inactive) | 112% (inactive) | 91.2% (inactive) | 70.9% (inactive) | 85.6% (inactive) | 85.3% (inactive) | 105% (inactive) | 72.6% (inactive) | 84.3% (inactive) | 92.4% (inactive) | 91.5% (inactive) | 125% (inactive) | 104% (inactive) | 99.6% (inactive) | 87.7% (inactive) | 102% (inactive) | 
4 | BrC1=C(Br)C(Br)(Br)C(Br)=C1Br | 95.3% (inactive) | 109% (inactive) | 86.2% (inactive) | 79.3% (inactive) | 97.8% (inactive) | 88.5% (inactive) | 87.3% (inactive) | 109% (inactive) | 17.5% (inactive) | 17.1% (inactive) | 9.34% (active) | 20.8% (inactive) | 62.8% (inactive) | 104% (inactive) | 108% (inactive) | 98.3% (inactive) | 104% (inactive) | 118% (inactive) | 75.2% (inactive) | 
5 | CCN(CC)CCOc1ccc(/C(=C(\Cl)c2ccccc2)c2ccccc2)cc1 | 7.89% (active) | 47.7% (inactive) and 87.7% (inactive) | 54.8% (inactive) and 75.6% (inactive) | 24% (inactive) and 66.4% (inactive) | 111% (inactive) | 52.8% (inactive) and 81.3% (inactive) | 41.3% (inactive) and 69.9% (inactive) | 77.1% (inactive) | 28% (inactive) and 89% (inactive) | 36.8% (inactive) and 91.6% (inactive) | 17.4% (inactive) and 85.1% (inactive) | -21.2% (active) and 88.8% (inactive) | 67.2% (inactive) and 104% (inactive) | 55.5% (inactive) and 47.4% (inactive) | 45.5% (inactive) and 80.8% (inactive) | 53.6% (inactive) | 76.9% (inactive) and 118% (inactive) | 55% (inactive) | 59.3% (inactive) and 92.9% (inactive) | 
6 | NC(=O)c1c(NC(=O)/C=C/c2cccs2)sc2c1CCC(=O)C2 | 49.7% (inactive) | 40.4% (inactive) | 23.1% (inactive) | 5.7% (active) | 43.9% (inactive) | 5.27% (active) | 14.2% (inactive) | 115% (inactive) | 10.5% (inactive) | 21.8% (inactive) | 11.2% (inactive) | -9.58% (active) | 20.2% (inactive) | 14.2% (inactive) | 94.7% (inactive) | 24.4% (inactive) | 13.8% (inactive) | 26.7% (inactive) | 52.4% (inactive) | 79.3% (inactive)
7 | COc1ccc(C(=O)N/N=C/c2ccc(O)cc2O)cc1Nc1ccnc(C(F)(F)F)c1 | 61.5% (inactive) | 26.9% (inactive) | 33.1% (inactive) | 30.4% (inactive) | 53.4% (inactive) | 35.8% (inactive) | 39.3% (inactive) | 55.2% (inactive) | 5.69% (active) | 23.4% (inactive) | 35.3% (inactive) | 41.7% (inactive) | 23.1% (inactive) | 31.7% (inactive) | 19.7% (inactive) | 26.8% (inactive) | 78.5% (inactive) | 55.4% (inactive) | 64% (inactive) | 
8 | CC(=NCc1ccccc1)c1ccc(O)cc1O | 107% (inactive) | 111% (inactive) | 91.8% (inactive) | 81.7% (inactive) | 92.8% (inactive) | 96.6% (inactive) | 107% (inactive) | 100% (inactive) | 85% (inactive) | 89.7% (inactive) | 93.5% (inactive) | 96.6% (inactive) | 103% (inactive) | 101% (inactive) | 103% (inactive) | 105% (inactive) | 103% (inactive) | 112% (inactive) | 98.4% (inactive) | 
9 | Nc1ncc(-c2ccc3ncnc(N4CCc5ccc(Cl)cc54)c3c2)cc1C(F)(F)F | 14.1% (inactive) | 6.87% (active) | 20.6% (inactive) | -12% (active) | -3.58% (active) | 11% (inactive) | -9.77% (active) | -62.5% (active) | 21.6% (inactive) | 7.2% (active) | -5.75% (active) | -3.24% (active) | 25.2% (inactive) | 8.43% (active) | 6.83% (active) | -53.3% (active) | 10.8% (inactive) | -14.3% (active) | 20.3% (inactive) | 
10 | O=S(=O)(Nc1cc(Sc2cccc3cccnc23)c(O)c2ccccc12)c1ccc(F)cc1 | 1.64% (active) | 37.1% (inactive) | -15% (active) | -11.2% (active) | 17.1% (inactive) | 0.351% (active) | 11.9% (inactive) | 70.4% (inactive) | 5.42% (active) | -18.4% (active) | 4.77% (active) | -12.8% (active) | 5.74% (active) | -99% (active) | 50.8% (inactive) | 1.46% (active) | -87.6% (active) | 50% (inactive) | 3.32% (active) | 
11 | COc1cc(-c2nc(SCCC(C)C)nc(Nc3ccc(F)cc3)c2C#N)cc(OC)c1OC | 101% (inactive) | 85% (inactive) | 64.6% (inactive) | 64.6% (inactive) | 41.4% (inactive) | 34.1% (inactive) | 49.6% (inactive) | 62.5% (inactive) | 91.4% (inactive) | 83.4% (inactive) | 73.1% (inactive) | 91.2% (inactive) | 40.7% (inactive) | 2.39% (active) | 47.3% (inactive) | 69.6% (inactive) | 19.8% (inactive) | 50.1% (inactive) | 77.7% (inactive) | 
12 | O=C(/C=C/c1cccs1)Nc1ncc(Cc2ccc(Cl)c(Cl)c2)s1 | 77.1% (inactive) | 57.8% (inactive) | 79.8% (inactive) | 49.6% (inactive) | 61.5% (inactive) | 36.4% (inactive) | 23.8% (inactive) | 57.1% (inactive) | 68% (inactive) | 51.4% (inactive) | 32.7% (inactive) | 78.1% (inactive) | 72.7% (inactive) | 66.6% (inactive) | 68.8% (inactive) | 64.1% (inactive) | 40.4% (inactive) | 62.4% (inactive) | 60.3% (inactive) | 74.1% (inactive)
